CRFR2-BP antag = antagonists of CRF-binding protein/CRF-R2 receptor complex. inhibition, % at 11.8 µM. hit rate 0.59% among 350,000. HEK293 CRF-R2/CRF-BP, CRF-induced calcium fluorescence;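 active means inhibition of the ligand-induced calcium signal above about 50% at the single tested concentration, limit read from the data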
RTF Ca sens inh = cardiac RTF calcium desensitization. hit rate 0.12% among 340,000. inhibition, % at 7.15 µM. IANBD-labeled cardiac RTF, Ca2+ fluorescence;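 active means inhibition above the mean inhibition of all tested compounds plus 3 SD, cut at about 17% in these data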;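 further: assay run at fixed EC70 calcium of 1.6 mM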
CRFBP-R2 agonist = CRF-BP/CRF-R2 complex agonism | hit rate 0.46% among 350,000 | activation, % at 13.2 µM | HEK293 CRF-R2/CRF-BP, calcium dye fluorescence (FLIPR); percent of saturating CRF peptide response;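 active means activation of at least 50%, plus an integration ratio under a set limit after plate pattern correction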;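 further: plate controls were neutral control wells without compound for no effect and CRF at EC100 for full effect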
RTF Ca sens act = cardiac RTF calcium sensitization | P19429+P45379 | IANBD-labeled TnC RTF fluorescence at EC20 calcium; 0% EC20 calcium, 100% full calcium | activation, % at 7.2 µM | hit rate 0.24% among 340,000 | AID 493008;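 active means activation above the mean over all tested compounds plus 3 SD, cut at about 30% in these data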;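 further: rise in fluorescence read as greater calcium sensitivity of cardiac thin filaments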
IDE cell activ = activators of human insulin-degrading enzyme in cells; activation, % at 5.96 µM; HEK cells, FAbeta-B cleavage, fluorescence polarization; 0% vehicle, 100% cell-free pure enzyme wells; hit rate 0.073% among 340,000;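 active means activation above the mean of all tested compounds plus 3 SD, set per screening campaign, cut at about 17% in these data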
IDE inh = cellular human IDE inhibition; P14735; HEK cells, FAbetaB cleavage, fluorescence polarization; inhibition, % at 5.59 µM; hit rate 0.41% among 320,000; AID 434962;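 active means percent inhibition above the average of all tested compounds plus 3 SD, set per screening campaign, cut at about 16% in these data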;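 further: IDE supplied by intact live HEK cells; FP after avidin binding of uncleaved biotin substrate so inhibition keeps polarization high; 0% = DMSO wells and 100% = 60 µM reference IDE inhibitor Ii1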
The depositor's hits bear a star; . = no result given. Shown are actives, neighbours in structure and some others; about 1.5% of the full set was active somewhere.

SMILES | CRFR2-BP antag | RTF Ca sens inh | CRFBP-R2 agonist | RTF Ca sens act | IDE cell activ | IDE inh
O=C(CNS(=O)(=O)c1ccccc1)NCC(=O)N1CCCCC1 | -6 | -6 | -1 | 4 | 2 | 5
CC(C)(C)c1ccc(C(=O)NCC(=O)NCc2ccccn2)cc1 | -5 | -6 | 0 | 0 | 1 | 9
CCn1nc(C(=O)N2CCN(Cc3nc4ccccc4s3)CC2)c2ccccc2c1=O | 8 | -14 | 0 | -6 | -5 | 11
CCn1c(/C=C/c2c[nH]c3ccccc23)nc2ccccc2c1=O | 7 | -4 | -2 | -5 | -2 | -7
COc1nc(NC2OC(CO)C(O)C(O)C2O)c(N)c(=O)[nH]1 (centres undefined) | 0 | -6 | 7 | 0 | -3 | .
N#CCCN(C(=O)COC(=O)Cc1c[nH]c2ccccc12)c1ccccc1 | -24 | -1 | 2 | 5 | -2 | 3
O=C(Cc1cccs1)Nc1nc2c(ccc3ccccc32)s1 | 53* | -2 | 8 | -2 | 3 | 2
Cc1ccccc1C1CC(=O)Oc2cc(O)ccc21 (centres undefined) | -9 | -63 | 22 | 39* | -2 | .
CCOC(=O)/C(=N\Nc1ccc(C(C)=O)cc1)c1csc(Nc2ccccc2)n1 | -97 | -126 | 74* | 131* | 0 | 7
COc1ccc2c(/C=C/c3cc[n+](C)cc3)c[nH]c2c1 | -7 | -17 | 14 | 8 | -8 | 14
Nc1ncn(C(=S)Nc2ccccc2)n1 | 26 | 4 | -3 | 2 | 2 | .
CN(CC(=O)Nc1ccccc1C(F)(F)F)C(=O)CSCc1ccccc1 | -10 | -3 | -2 | -4 | 2 | -3
CN(C)N(C(=O)c1cc(-c2cccs2)nn1-c1ccccc1)C1CCS(=O)(=O)C1 (centres undefined) | -3 | -14 | -1 | 1 | 4 | 0
CCOc1ccccc1N(CC(=O)Nc1ccc(OC)c(OC)c1)S(=O)(=O)c1ccccc1 | 0 | 5 | -3 | 52* | 8 | 0
Cc1noc(C)c1S(=O)(=O)N1CCC(C(=O)N2CCN(c3ccc(Cl)cc3)CC2)CC1 | 58* | 0 | 0 | 7 | -2 | 10
O=C(CCNC(=O)C1CCN(S(=O)(=O)c2ccc(F)cc2)CC1)NCc1ccccc1 | 8 | -9 | -1 | 1 | 6 | -2
COc1ccc(N=Cc2c(O)c3ccccc3n2C(C)=O)cc1 | -67 | -16 | 99* | 16 | -22 | -4
COc1ccccc1N1CCN(C(=O)/C=C/c2cccs2)CC1 | 80* | -8 | -1 | 2 | 4 | -4
COc1cc(/C=C2\SC(c3ccc(C)cc3)=NC2=O)ccc1O | -120 | -11 | 50* | 2 | -11 | 8
Cc1ccc(NC(=O)OCc2cccs2)cc1 | . | . | . | . | . | 3
COC(=O)C1=C/C=C\CN(C(c2ccccc2)c2ccccc2)/C=C\1C(=O)OC | 52* | . | 1 | . | . | .
COc1ccc(N(CC(=O)NCCSc2ccccn2)S(=O)(=O)c2ccc(C)cc2)cc1OC | 55* | 2 | -1 | -3 | 3 | 3
Cc1ccc(C)c(NC(=O)c2cc(C)nc3ccccc23)c1 | -1 | -6 | 0 | 3 | 4 | 5
COc1ccc(/C=C2\Oc3cc(OCC(=O)N4CCC(C(=O)O)CC4)ccc3C2=O)c(OC)c1OC | 9 | 1 | -1 | 7 | 23* | -15
Cc1ccc(O)c(NC(=S)NC(=O)Cc2ccc(Cl)cc2)c1 | -87 | -5 | 179* | 2 | 2 | 2
COc1ccc(O)c(/C=C2/SC(=S)N(Cc3ccccc3)C2=O)c1 | -74 | -56 | 74* | 81* | -6 | 14
O=C(N/N=C/c1ccncc1)/C(=C/c1ccccc1)NC(=O)c1ccccc1 | -9 | -5 | 1 | 0 | 4 | -2
CC(C)CN(CC(C)C)C(=S)NC1CCCCC1 | 55* | 5 | -2 | 5 | 5 | 0

High-throughput results: PubChem BioAssay, several laboratories
